Assay results from PubChem BioAssay (NCI).
This is part of a sample that, as a whole, favours compounds with a hit. Of some 79,000 tested, about 15% had one in any assay. Active and inactive are the calls of the source. Cut-off read from the data, not from the text of the source: active = growth inhibition above about 70%; inactive = the rest.

Columns and labels:
[1] = NCI Yeast Anticancer Drug Screen. Data for the wt1 strain (AID 149);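 note: 0% = growth of vehicle-treated wt1 cultures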; settings: S. cerevisiae wt1 strain (SPY 50644) growth inhibition, active compounds read high
Method in brief: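 Yeast wt1 strain exposed to compounds; growth inhibition measured relative to vehicle-treated controls.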

[2] = NCI Yeast Anticancer Drug Screen. Data for the rad50EPP+ strain (AID 151);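 note: 0% = growth of vehicle-treated control cultures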; settings: S. cerevisiae rad50 mutant strain, active compounds read high
Method in brief: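 Vehicle-normalised growth inhibition; rad50EPP+ yeast strain, altered in DNA damage repair, compound-treated.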

[3] = NCI Yeast Anticancer Drug Screen. Data for the mgt1 strain (AID 153); settings: S. cerevisiae mgt1 mutant growth inhibition, active compounds read high
Method in brief: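 Vehicle-normalized growth inhibition is determined in mgt1 yeast, a strain selected for a defined alteration in DNA repair or cell cycle control.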

[4] = NCI Yeast Anticancer Drug Screen. Data for the rad50 strain (AID 155);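 note: 0% = growth of vehicle-only cultures of the same strain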; settings: S. cerevisiae rad50 strain growth inhibition, active compounds read high
Method in brief: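 Yeast carrying a defined DNA repair defect were exposed to test compounds, and growth was compared with vehicle-treated controls to give percent inhibition.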

[5] = NCI Yeast Anticancer Drug Screen. Data for the mec2-1 strain (AID 157); settings: S. cerevisiae mec2-1 strain, active compounds read high
Method in brief: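 Mutant yeast (mec2-1) grown with compound; growth inhibition relative to vehicle control reported.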

[6] = NCI Yeast Anticancer Drug Screen. Data for the rad14 strain (AID 159);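 note: 0% = growth of vehicle-treated control cultures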; settings: S. cerevisiae rad14 strain growth inhibition, active compounds read high
Method in brief: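 Yeast cells carrying a defined DNA-repair defect were exposed to compounds, and growth inhibition was calculated relative to vehicle-treated control cultures.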

[7] = NCI Yeast Anticancer Drug Screen. Data for the sgs1 mgt1 strain (AID 161);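 note: 0% = growth of cultures given vehicle only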; settings: S. cerevisiae sgs1 mgt1 strain, active compounds read high
Method in brief: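 Yeast cells carrying a defined DNA-repair defect were exposed to test compounds. Growth inhibition was measured relative to vehicle-treated controls.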

[8] = NCI Yeast Anticancer Drug Screen. Data for the CLN2oe strain (AID 163);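 note: 0% = growth of vehicle-only control cultures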; settings: S. cerevisiae CLN2oe strain, active compounds read high
Method in brief: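 Compounds are applied to yeast harbouring a defined cell-cycle control change; reduced growth compared with vehicle-treated controls gives the value.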

[9] = NCI Yeast Anticancer Drug Screen. Data for the cln2 rad14 strain (AID 165);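 note: 0% = growth equal to vehicle treated cultures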; settings: S. cerevisiae cln2 rad14 strain, active compounds read high
Method in brief: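 Readout is yeast growth inhibition versus vehicle-treated controls, using a strain with cln2 and rad14 alterations exposed to compound.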

[10] = NCI Yeast Anticancer Drug Screen. Data for the bub3 strain (AID 167); settings: S. cerevisiae bub3 mutant strain, active compounds read high
Method in brief: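 Compounds were applied to a genetically altered yeast strain carrying a cell-cycle control defect. Growth inhibition was scored against vehicle-treated controls.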

[11] = NCI Yeast Anticancer Drug Screen. Data for the wt2 strain (AID 169);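 note: 0% = growth of vehicle-treated yeast cultures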; settings: S. cerevisiae wt2 strain growth inhibition, active compounds read high
Method in brief: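 Against vehicle-treated controls, the growth of yeast exposed to each compound was compared, and the inhibition was recorded.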

[12] = NCI Yeast Anticancer Drug Screen. Data for the mlh1 strain (AID 171);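 note: 0% = growth of vehicle-treated control cultures of the same strain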; settings: S. cerevisiae mlh1 strain growth inhibition, active compounds read high
Method in brief: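 Measured: yeast growth. Reference: vehicle-treated controls. Organism: strain with a defined alteration affecting DNA damage repair or cell cycle control, treated with compound.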

[13] = NCI Yeast Anticancer Drug Screen. Data for the sgs1 strain (AID 173);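 note: 0% = growth of vehicle-only control cultures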; settings: S. cerevisiae sgs1 mutant, active compounds read high
Method in brief: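 Each compound was added to cultures of the altered yeast strain. Growth was recorded, and inhibition was derived by comparison with vehicle controls.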

[14] = NCI Yeast Anticancer Drug Screen. Data for the rad18 strain (AID 177); settings: S. cerevisiae rad18 mutant growth inhibition, active compounds read high
Method in brief: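 Vehicle-treated cultures served as the baseline for scoring compound-induced growth inhibition in DNA-repair-mutant yeast.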

[15] = NCI Yeast Anticancer Drug Screen. Data for the mlh1 rad18 strain (AID 175); settings: S. cerevisiae mlh1 rad18 strain growth inhibition, active compounds read high
Method in brief: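 Genetically defined yeast (DNA repair-deficient) exposed to compounds; growth inhibition determined relative to vehicle.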

[16] = at 5.0 µM (retest, dose inferred, filed as 0.5)
[17] = at 50.0 µM (retest, dose inferred, filed as 5.0)

Measured: growth inhibition

C#CC1=CC(=O)C(OC)=CC1=O
active: [1]; at 33.0 µM 90% | [1]; at 100.0 µM 98% | [2]; at 33.0 µM 95% | [2]; at 100.0 µM 98% | [3]; at 33.0 µM 99% | [3]; at 100.0 µM 99% | [4]; at 11.0 µM 94% | [4]; at 33.0 µM 98% | [4]; [17] 99% | [4]; at 100.0 µM 98% | [5]; at 11.0 µM 89% | [5]; at 33.0 µM 99% | [5]; [17] 99% | [5]; at 100.0 µM 99% | [6]; at 11.0 µM 82% | [6]; at 33.0 µM 99% | [6]; at 100.0 µM 99% | [7]; [17] 99% | [8]; at 33.0 µM 88% | [8]; at 100.0 µM 99% | [9]; [17] 99% | [10]; at 11.0 µM 88% | [10]; at 33.0 µM 99% | [10]; [17] 99% | [10]; at 100.0 µM 99% | [11]; at 33.0 µM 97% | [11]; at 100.0 µM 99% | [12]; at 11.0 µM 96% | [12]; at 33.0 µM 99% | [12]; at 100.0 µM 99% | [13]; at 11.0 µM 98% | [13]; at 33.0 µM 100% | [13]; at 100.0 µM 99% | [14]; at 3.7 µM 83% | [14]; at 11.0 µM 96% | [14]; at 33.0 µM 99% | [14]; at 100.0 µM 99%
inactive: [1]; at 1.2 µM -2% | [1]; at 3.7 µM -1% | [1]; at 11.0 µM 23% | [2]; at 1.2 µM 9% | [2]; at 3.7 µM 21% | [2]; at 11.0 µM 43% | [3]; at 1.2 µM 0% | [3]; at 3.7 µM 11% | [3]; at 11.0 µM 48% | [4]; at 1.2 µM 14% | [4]; at 3.7 µM 34% | [4]; [16] 53% | [4]; at 50.0 µM 30.4% | [5]; at 1.2 µM 0% | [5]; at 3.7 µM 14% | [5]; [16] 23% | [5]; at 50.0 µM 62% | [6]; at 1.2 µM 12% | [6]; at 3.7 µM 21% | [7]; [16] 54% | [7]; at 50.0 µM 32.5% | [8]; at 1.2 µM 2% | [8]; at 3.7 µM 14% | [8]; at 11.0 µM 29% | [9]; [16] 39% | [9]; at 50.0 µM 47.4% | [10]; at 1.2 µM -6% | [10]; at 3.7 µM 0% | [10]; [16] 21% | [10]; at 50.0 µM 65.2% | [11]; at 1.2 µM -6% | [11]; at 3.7 µM 2% | [11]; at 11.0 µM 48% | [12]; at 1.2 µM 3% | [12]; at 3.7 µM 16% | [13]; at 1.2 µM 11% | [13]; at 3.7 µM 34% | [14]; at 1.2 µM 40%

O=CC(=C(I)I)c1ccccc1
inactive: [1]; at 1.2 µM 15% | [1]; at 3.7 µM 41% | [3]; at 1.2 µM 17% | [3]; at 3.7 µM 50% | [5]; at 1.2 µM 28% | [5]; at 3.7 µM 67% | [5]; [16] 33% | [6]; at 1.2 µM 20% | [6]; at 3.7 µM 38% | [7]; [16] 43% | [8]; at 1.2 µM -1% | [8]; at 3.7 µM -3% | [8]; at 11.0 µM 23% | [9]; [16] 2% | [10]; at 1.2 µM -6% | [10]; at 3.7 µM -4% | [10]; [16] -17% | [10]; at 11.0 µM 27% | [12]; at 1.2 µM 13% | [12]; at 3.7 µM 32% | [13]; at 1.2 µM 56% | [15]; [16] 18% | [14]; at 1.2 µM 50%
active: [1]; at 11.0 µM 88% | [1]; at 33.0 µM 99% | [1]; at 100.0 µM 90% | [2]; at 1.2 µM 91% | [2]; at 3.7 µM 96% | [2]; at 11.0 µM 97% | [2]; at 33.0 µM 98% | [2]; at 100.0 µM 99% | [3]; at 11.0 µM 98% | [3]; at 33.0 µM 99% | [3]; at 100.0 µM 93% | [4]; at 1.2 µM 93% | [4]; at 3.7 µM 95% | [4]; [16] 97% | [4]; at 11.0 µM 97% | [4]; at 33.0 µM 99% | [4]; [17] 100% | [4]; at 50.0 µM 85.7% | [4]; at 100.0 µM 97% | [5]; at 11.0 µM 99% | [5]; at 33.0 µM 99% | [5]; [17] 99% | [5]; at 50.0 µM 88.9% | [5]; at 100.0 µM 97% | [6]; at 11.0 µM 73% | [6]; at 33.0 µM 99% | [6]; at 100.0 µM 86% | [7]; [17] 99% | [7]; at 50.0 µM 90.8% | [8]; at 33.0 µM 98% | [8]; at 100.0 µM 98% | [9]; [17] 100% | [9]; at 50.0 µM 91.5% | [10]; at 33.0 µM 99% | [10]; [17] 100% | [10]; at 50.0 µM 92.2% | [10]; at 100.0 µM 99% | [12]; at 11.0 µM 81% | [12]; at 33.0 µM 97% | [12]; at 100.0 µM 85% | [13]; at 3.7 µM 79% | [13]; at 11.0 µM 99% | [13]; at 33.0 µM 99% | [13]; at 100.0 µM 99% | [15]; [17] 100% | [15]; at 50.0 µM 93.1% | [14]; at 3.7 µM 72% | [14]; at 11.0 µM 96% | [14]; at 33.0 µM 98% | [14]; at 100.0 µM 95%

Cc1nc2ccccc2c(=O)n1NC(=O)c1ccc(CS)cc1
active: [1]; at 100.0 µM 96% | [2]; at 100.0 µM 85% | [3]; at 100.0 µM 86% | [4]; at 100.0 µM 97% | [5]; at 50.0 µM 76.2%
inactive: [1]; at 1.2 µM 8% | [1]; at 3.7 µM 1% | [1]; at 11.0 µM 4% | [1]; at 33.0 µM 17% | [2]; at 1.2 µM -9% | [2]; at 3.7 µM 4% | [2]; at 11.0 µM -3% | [2]; at 33.0 µM 23% | [3]; at 1.2 µM -11% | [3]; at 3.7 µM -12% | [3]; at 11.0 µM -17% | [3]; at 33.0 µM 6% | [4]; at 1.2 µM 7% | [4]; at 3.7 µM 3% | [4]; [16] -24% | [4]; at 11.0 µM 4% | [4]; at 33.0 µM 23% | [4]; [17] 9% | [4]; at 50.0 µM 66.2% | [5]; at 1.2 µM -16% | [5]; at 3.7 µM -4% | [5]; [16] -27% | [5]; at 11.0 µM -13% | [5]; at 33.0 µM 23% | [5]; [17] 1%
